Measurements from paper PMC5540273 (PLoS ONE, 2017).

What was measured:
Settings in all cases: concentration: 1 μM, replicates: in singlicate; n = 1
INSR = tested on: INSR
IRAK1 = tested on: IRAK1
IRAK3 = tested on: IRAK3
IRAK4 = tested on: IRAK4
ITK = tested on: ITK
[1] = tested on: JAK1(JH1domain-catalytic)
[2] = tested on: JAK1(JH2domain-pseudokinase)
[3] = tested on: JAK2(JH1domain-catalytic)
[4] = tested on: JAK3(JH1domain-catalytic)
JNK1 = tested on: T1, JNK1
T1 construct: gene MAPK8

JNK2 = tested on: T2, JNK2
T2 construct: gene MAPK9

JNK3 = tested on: T3, JNK3
T3 construct: gene MAPK10

KIT-autoinhibited = tested on: KIT-autoinhibited
KIT = tested on: KIT
LATS1 = tested on: LATS1
LATS2 = tested on: LATS2
LCK = tested on: LCK
LIMK1 = tested on: LIMK1
LIMK2 = tested on: LIMK2
LKB1 = tested on: T4, LKB1
T4 construct: gene STK11
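Note: KINOMEscan kinase panel screen.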

| Structure (SMILES) | %Inh (INSR) [%] | %Inh (IRAK1) [%] | %Inh (IRAK3) [%] | %Inh (IRAK4) [%] | %Inh (ITK) [%] | %Inh [1] [%] | %Inh [2] [%] | %Inh [3] [%] | %Inh [4] [%] | %Inh (JNK1) [%] | %Inh (JNK2) [%] | %Inh (JNK3) [%] | %Inh (KIT-autoinhibited) [%] | %Inh (KIT) [%] | %Inh (LATS1) [%] | %Inh (LATS2) [%] | %Inh (LCK) [%] | %Inh (LIMK1) [%] | %Inh (LIMK2) [%] | %Inh (LKB1) [%] |
| --- | --- | --- | --- | --- | --- | --- | --- | --- | --- | --- | --- | --- | --- | --- | --- | --- | --- | --- | --- | --- |
| Nc1ncnc2c1ncn2-c1cccc(F)c1 [SKF-97560] | 9 | 33 | 0 | 30 | 6 | 10 | 12 | 39 | 55 | 38 | 18 | 36 | 25 | 39 | 0 | 42 | 20 | 20 | 22 | 4 |
| COc1ccc(CNC(=O)NC2CCN(c3ccnc(Nc4ccc(F)cc4)n3)C2)cc1 (centres unmarked) [GSK1379706] | 17 | 45 | 0 | 0 | 8 | 13 | 0 | 39 | 0 | 19 | 9 | 13 | 3 | 39 | 22 | 27 | 16 | 0 | 29 | 13 |
| CN(C)c1cc(-c2ccc3c(N)n[nH]c3c2)nc(N)n1 [GSK2219329] | 0 | 0 | 0 | 0 | 6 | 6 | 7 | 0 | 0 | 0 | 11 | 4 | 81 | 7 | 0 | 2 | 17 | 0 | 14 | 0 |
| COc1cc2nccc(Nc3cccc(Oc4ccccc4)c3)c2cc1OC.Cl [GW284543] | 4 | 0 | 2 | 0 | 13 | 0 | 1 | 0 | 0 | 1 | 31 | 0 | 0 | 15 | 10 | 0 | 51 | 0 | 0 | 0 |
| COc1cc2ncn(-c3cc(OCc4ccc(S(C)(=O)=O)cc4)c(C(N)=O)s3)c2cc1OC [GW869979] | 13 | 26 | 4 | 21 | 16 | 2 | 11 | 18 | 30 | 36 | 18 | 18 | 21 | 0 | 0 | 39 | 12 | 11 | 16 | 25 |
| COc1cc2ncn(-c3cc(OCc4ccncc4Br)c(C(N)=O)s3)c2cc1OC [GW854278] | 1 | 3 | 27 | 3 | 0 | 0 | 19 | 0 | 0 | 0 | 5 | 5 | 5 | 24 | 22 | 0 | 25 | 0 | 8 | 0 |
| Cc1nnc(-c2ccc(C)c(-c3ccc(C(=O)O)cc3)c2)o1 [GW608005] | 0 | 0 | 0 | 13 | 4 | 3 | 0 | 24 | 0 | 1 | 0 | 0 | 0 | 0 | 0 | 0 | 0 | 4 | 0 | 5 |
| CN1C(=O)C(Nc2cc(Cl)c(O)c(Cl)c2)=C(c2ccc(Cl)cc2)C1=O [SB-404321] | 0 | 0 | 0 | 0 | 0 | 13 | 0 | 0 | 0 | 24 | 19 | 15 | 26 | 0 | 0 | 0 | 0 | 0 | 0 | 32 |
| O=C(Nc1n[nH]c2nc(-c3ccccc3)c(Cl)cc12)C1CC1 [SB-734909] | 31 | 26 | 23 | 24 | 0 | 14 | 22 | 13 | 0 | 56 | 32 | 29 | 0 | 51 | 0 | 24 | 3 | 9 | 12 | 37 |
| Cc1nn2c(=O)cc(N3CCOCC3)nc2n1Cc1cccc(Cl)c1Cl [GSK2342769] | 0 | 75 | 16 | 16 | 14 | 10 | 0 | 6 | 0 | 10 | 15 | 5 | 0 | 10 | 0 | 0 | 5 | 0 | 0 | 0 |
| CCC(=O)c1c(-c2ccccc2)c2cc(Cl)ccc2c(=O)n1Cc1ccc(C(=O)O)cc1 | 0 | 0 | 0 | 0 | 12 | 9 | 0 | 0 | 0 | 95.2 | 93.4 | 94.6 | 0 | 39 | 2 | 0 | 0 | 2 | 0 | 1 |
| COc1cc2ncn(-c3cc(OCc4ccncc4)c(C(N)=O)s3)c2cc1OC [GSK336313] | 1 | 8 | 0 | 0 | 4 | 6 | 0 | 0 | 0 | 0 | 12 | 1 | 0 | 18 | 0 | 8 | 30 | 2 | 18 | 0 |
| COc1cc(Nc2nccc(N3CCC(NC(=O)C4COc5ccccc5O4)C3)n2)cc(OC)c1OC (centres unmarked) [GSK1379761] | 0 | 61 | 76 | 0 | 4 | 7 | 21 | 98.5 | 55 | 20 | 22 | 7 | 0 | 22 | 3 | 0 | 31 | 0 | 4 | 27 |
| COc1cc(OC)cc(-c2cc3cnc(N)nc3nc2NC(=O)NC(C)(C)C)c1 | 0 | 0 | 0 | 0 | 0 | 0 | 0 | 0 | 0 | 0 | 0 | 0 | 0 | 0 | 0 | 34 | 0 | 0 | 0 | 0 |
| CCC(=O)c1c(-c2ccccc2)c2cc(Cl)ccc2c(=O)n1Cc1cc(S(C)(=O)=O)n(CC(N)=O)n1 | 0 | 0 | 0 | 0 | 0 | 0 | 51 | 0 | 0 | 99 | 99 | 99.2 | 4 | 6 | 0 | 0 | 3 | 0 | 0 | 37 |
| CCC(=O)c1c(-c2ccccc2)c2cc(Cl)ccc2c(=O)n1Cc1cc(S(C)(=O)=O)n(CC(F)F)n1 | 0 | 26 | 0 | 27 | 0 | 2 | 0 | 0 | 0 | 99.1 | 99.4 | 99.4 | 0 | 5 | 0 | 0 | 0 | 0 | 0 | 0 |
| COC(=O)c1c(-c2ccccc2)c2cc(Br)ccc2c(=O)n1Cc1ccc(NC(=O)CCC(=O)O)cc1 | 8 | 8 | 25 | 16 | 12 | 5 | 0 | 0 | 0 | 99 | 99.1 | 99.3 | 1 | 38 | 27 | 17 | 0 | 0 | 0 | 6 |
| O=c1cc(N2CCOCC2)nc2n(Cc3ccc(F)c(Cl)c3)ccn12 [GSK2297099] | 23 | 10 | 0 | 16 | 1 | 19 | 0 | 100 | 0 | 21 | 8 | 5 | 0 | 9 | 4 | 0 | 0 | 7 | 6 | 0 |
| Cl.NS(=O)(=O)c1cccc(Nc2cc(-c3ccc(F)cc3)n[nH]2)c1 [GW824645] | 5 | 0 | 0 | 0 | 0 | 0 | 23 | 48 | 0 | 8 | 1 | 0 | 35 | 90 | 0 | 0 | 0 | 0 | 0 | 25 |
